Source: PubChem BioAssay (NCATS)
Inconclusive results are not listed. Activity calls are given as the source filed them. The call rests on the fitted dose curve; in most records, active means well fitted inhibition curve with a large enough effect; inconclusive means small, poorly fitted or top-dose-only effect; inactive means flat fitted curve, though single readings scatter.

tested on: not listed separately; experiment: qHTS profiling for inhibitors of Plasmodium falciparum proliferation (AID 504749); further: nearly all actives have a fitted effect of over 60% in size;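 on activity, negative = inhibition: 0% = DMSO vehicle and full inhibition = artemisinin control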; details: P. falciparum in erythrocytes, SYBR Green DNA, 72 h; at 28.7 µM (top of the series); parasite line A
In short: (§1)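 SYBR Green fluorescence (ex 485 nm, em 535 nm) reports parasite DNA after 72 h compound exposure of infected red cells at 0.3% parasitemia, 2.5% hematocrit; signal normalized to 0.29 uM artemisinin and vehicle wells.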
Potency means the concentration at half of the fitted maximal effect.

| Structure (SMILES) | activity, negative = inhibition |
| --- | --- |
| CCOC(=O)Cc1ccc(-c2ccccc2)cc1 | 8.04% (inactive) |
| C[C@H](CCC(=O)O)[C@H]1CC[C@H]2[C@@H]3CC[C@@H]4C[C@H](O)CC[C@]4(C)[C@H]3C[C@H](O)[C@]12C | 0.235% (inactive) |
| S=C1SCN(Cc2ccccc2)CN1Cc1ccccc1 | -6.7% (inactive) |
| O=P(O)(O)OP(=O)(O)O | -13.9% (inactive) |
| OC/C=C/c1ccccc1 | -0.356% (inactive) |
| O=C1c2ccccc2C(=O)C1c1ccc(Cl)cc1 | 10.7% (inactive) |
| CCCCCCCCCCCCCCCCCC[N+](C)(C)CCC[Si](OC)(OC)OC | 12.9% (inactive) |
| Cn1c(=O)c2c(ncn2CCOC(=O)C(C)(C)Oc2ccc(Cl)cc2)n(C)c1=O | -0.561% (inactive) |
| N[C@@H](Cc1cc(I)c(Oc2ccc(O)c(I)c2)c(I)c1)C(=O)O | -3.92% (inactive) |
| O=C(Nc1ccc(O)cc1)c1ccccc1O | 12.3% (inactive) |
| O=C(OCc1ccccc1)c1cccnc1 | -26.7% (inactive) |

same assay, conditions: P. falciparum in erythrocytes, SYBR Green DNA, 72 h; at 28.7 µM (top of the series); parasite line B

| Structure (SMILES) | activity, negative = inhibition |
| --- | --- |
| O=c1n(CC2CO2)c(=O)n(CC2CO2)c(=O)n1CC1CO1 (configuration not stated) | -29.5% (inactive) |
| CNC(=O)c1c(I)c(C(=O)NCC(=O)Nc2c(I)c(C(=O)O)c(I)c(C(=O)NCCO)c2I)c(I)c(N(C)C(C)=O)c1I | 2.12% (inactive) |
| CC(=O)Oc1cccc2c1C(=O)c1c(OC(C)=O)cc(C(=O)O)cc1C2=O | -5.47% (inactive) |
| CC(=O)Nc1ccc(NC(=S)NC(=O)c2ccc(C(C)(C)C)cc2)cc1 | -2.21% (inactive) |
| CC(=O)Nc1c(I)c(C(=O)O)c(I)c(N(C)C(C)=O)c1I | -11.8% (inactive) |
| CC(C)CCCCCCc1ccc(O)cc1 | -29% (inactive) |
| OCc1ccccc1 | -27.8% (inactive) |
| COc1ccc2nc(NC(=O)Nc3ccccc3)sc2c1 | 5.72% (inactive) |

same assay, conditions: P. falciparum in erythrocytes, SYBR Green DNA, 72 h; parasite line A

| Structure (SMILES) | Potency |
| --- | --- |
| CC(CN(C)C)CN1c2ccccc2Sc2ccc(C(F)(F)F)cc21 (configuration not stated) | 11.2 µM (active) |
| CNC(=O)[C@H](Cc1c[nH]c2ccccc12)NC(=O)[C@@H](CC(=O)NO)CC(C)C | 11.2 µM (active) |
| Nc1ccc(N=Nc2ccccc2)c(N)n1 | 10 µM (active) |
| CCCC(CCC)C(=O)OC1C[C@H]2CC[C@@H](C1)[N+]2(C)C (some centres not stated) | 5.62 µM (active) |
| O=C(c1cc2ccccc2o1)N1CCN(Cc2ccccc2)CC1 | 7.94 µM (active) |
| CCCCCCCCCCCCCCCCOCCOCCOCCOCCOCCOCCOCCOCCOCCOCCOCCOCCOCCOCCOCCOCCOCCOCCOCCOCCO | 15.8 µM (active) |

tested on: 3D7; experiment: as above; details: P. falciparum in erythrocytes, SYBR Green DNA, 72 h; series mostly up to 28.7 µM
In short: as §1

| Structure (SMILES) | Potency |
| --- | --- |
| Cc1cc(-c2ccc(N=Nc3c(S(=O)(=O)O)cc4cc(S(=O)(=O)O)cc(N)c4c3O)c(C)c2)ccc1N=Nc1c(S(=O)(=O)O)cc2cc(S(=O)(=O)O)cc(N)c2c1O | inactive |
| CCOC(=O)Cc1ccc(-c2ccccc2)cc1 | inactive |
| CC(CN(C)C)CN1c2ccccc2Sc2ccc(C(F)(F)F)cc21 (configuration not stated) | inactive |
| CNC(=O)[C@H](Cc1c[nH]c2ccccc12)NC(=O)[C@@H](CC(=O)NO)CC(C)C | 10 µM (active) |
| C[C@H](CCC(=O)O)[C@H]1CC[C@H]2[C@@H]3CC[C@@H]4C[C@H](O)CC[C@]4(C)[C@H]3C[C@H](O)[C@]12C | inactive |
| CNC(=O)c1c(I)c(C(=O)NCC(=O)Nc2c(I)c(C(=O)O)c(I)c(C(=O)NCCO)c2I)c(I)c(N(C)C(C)=O)c1I | inactive |
| S=C1SCN(Cc2ccccc2)CN1Cc1ccccc1 | inactive |
| Nc1ccc(N=Nc2ccccc2)c(N)n1 | inactive |
| O=P(O)(O)OP(=O)(O)O | inactive |
| OC/C=C/c1ccccc1 | inactive |
| CN(C)CCC=C1c2ccccc2C(C)(C)c2ccccc21 | inactive |
| CN1CCCC(CN2c3ccccc3Sc3ccccc32)C1 (configuration not stated) | inactive |
| O=C1c2ccccc2C(=O)C1c1ccc(Cl)cc1 | inactive |
| CC(=O)Oc1cccc2c1C(=O)c1c(OC(C)=O)cc(C(=O)O)cc1C2=O | inactive |
| CCCCCCCCCCCCCCCCCC[N+](C)(C)CCC[Si](OC)(OC)OC | inactive |
| CC(=O)Nc1ccc(NC(=S)NC(=O)c2ccc(C(C)(C)C)cc2)cc1 | 11.2 µM (active) |
| CC(=O)Nc1c(I)c(C(=O)O)c(I)c(N(C)C(C)=O)c1I | inactive |
| c1ccc2c(c1)Sc1ccccc1N2CCN1CCCC1 | 11.2 µM (active) |
| NC(N)=NCC1COc2ccccc2O1 (configuration not stated) | inactive |
| CC[C@H]1OC(=O)[C@H](C)[C@@H](O[C@H]2C[C@@](C)(OC)[C@@H](O)[C@H](C)O2)[C@H](C)[C@@H](O[C@@H]2O[C@H](C)C[C@H](N(C)C)[C@H]2O)[C@](C)(O)C[C@@H](C)CN(C)[C@H](C)[C@@H](O)[C@]1(C)O | inactive |
| C=CC[N+]1([C@H]2C[C@H]3[C@@H]4CC[C@H]5C[C@H](O)[C@@H](N6CCOCC6)C[C@]5(C)[C@H]4CC[C@]3(C)[C@H]2OC(C)=O)CCCC1 | inactive |
| O=C1c2ccccc2CN2C(=O)c3ccccc3CN12 | inactive |
| Cn1c(=O)c2c(ncn2CCOC(=O)C(C)(C)Oc2ccc(Cl)cc2)n(C)c1=O | inactive |
| CC(C)CCCCCCc1ccc(O)cc1 | inactive |
| N[C@@H](Cc1cc(I)c(Oc2ccc(O)c(I)c2)c(I)c1)C(=O)O | inactive |
| O=C(Nc1ccc(O)cc1)c1ccccc1O | inactive |
| O=C(OCc1ccccc1)c1cccnc1 | inactive |
